Inconclusive results are not listed. Entries that show only a call come without a potency. Calls of active or inactive are those of the source. Calls follow the shape of the dose curve; as a rule, active = well fitted activation curve with a large enough effect; inconclusive = small, poorly fitted or top-dose-only effect; inactive = no such curve, though single readings can be large or run the other way.
Assay: qHTS assay for re-activators of p53 using a Luc reporter: Hit Validation with no p53 Expressed
Summary of the method: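 Without p53 expression, cells (1000/well, Opti-MEM + 10% FBS) were exposed 24 h at 37 deg C to compounds in a 1:5 series from 10 mM stock (top 46.1 µM in well). Luminescent signal read 10 min after Amplite addition; actives flag unspecific activation.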

Nc1nonc1-n1nnc(C(=O)N/N=C/c2cc(Br)ccc2O)c1CSC1=NCCS1
Potency: inactive

CC1CCc2c(sc(NC(=O)C3=COCCO3)c2C(N)=O)C1 (stereo not given)
Potency: inactive

Clc1ccc(C2=NNC(=NCC3CCCO3)SC2)cc1 (stereo not given)
Potency: inactive

Cc1c(C(=O)N(C)c2ccccc2Cl)cnn1-c1ccccc1
Potency: inactive

c1ccc(-c2cc3cc4c(cc3cn2)OCO4)cc1
Potency: inactive

O=c1c2ccccc2oc2nc(-c3ccco3)n(-c3ccccc3)c(=O)c12
Potency: inactive

CC(=O)Nc1ccc(SCC(=O)c2cc(C)n(-c3ccccc3)c2C)cc1
Potency: inactive

Cc1ccccc1-c1noc(N)c1C#N
Potency: inactive

Cc1cc(C(=O)Nc2nc3c(s2)CCCC3)cs1
Potency: inactive

Fc1ccccc1OCCSc1nnnn1-c1ccccc1
Potency: inactive

Cc1cccc(NC(=O)c2cnc3ccccn3c2=O)c1
Potency: inactive

Nc1c(C(=O)c2ccc(Cl)cc2)oc2ccccc12
Potency: inactive

CCCCOC(=O)Nc1ccc(N2CCCCC2)cc1
Potency: inactive

O=C(Nc1ccc(Cl)cc1)Nc1nnc(SCc2ccccc2)s1
Potency: inactive

O=C(N/N=C/c1cccc(F)c1)NC1CCCCC1
Potency: inactive

Cc1noc(C)c1C(=O)OCC(=O)N1CCc2ccccc21
Potency: inactive

CC(Sc1nc(N)cc(=O)[nH]1)C(=O)NNC(=O)c1cccc(Cl)c1 (stereo not given)
Potency: inactive

COc1ccc2[nH]c(=O)c3c(c2c1)OC(C)(C)C=C3
Potency: inactive

Cc1ccc(NC(CC(=O)c2ccccc2)c2ccc(F)cc2)cc1 (stereo not given)
Potency: inactive

CC(C)(C)c1ccc(NC(=O)COC(=O)c2ccc(NS(=O)(=O)c3ccc(F)c(F)c3)cc2)cc1
Potency: inactive

Source: PubChem BioAssay AID624331 (National Center for Advancing Translational Sciences (NCATS), 2012)
